Test [1] in a line: antimalarial activity against Dd2 strain (AID 2302;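 active = growth inhibition above 50% at the single 2 µM test dose, taken to imply half-maximal potency below 2 µM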;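 also: 0% = DMSO untreated growth and 100% = chloroquine plus artemisinin killed control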). As to conditions: P. falciparum Dd2 in RBCs, LDH growth readout, 72 h; at 2 µM; stronger effect = higher value.
A short description of test [2]: HepG2 cytotoxicity, primary screen, cytotoxicity control for P. falciparum antimalarial project, cell-based, ATP luminescence (AID 2303;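 active = inhibition above 50%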;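 also: 0% = DMSO wells and 100% = digitonin-killed cells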). As to conditions: HepG2 viability, 24-48 h, at 10 µM, stronger effect = higher value.
Test [3] concerns the target L-lactate dehydrogenase (Plasmodium falciparum (isolate CDC / Honduras)) (UniProt Q27743). As to the kind of experiment: PfLDH activity inhibition – cell lysate, 3D7 strain, counter-screen for P. falciparum growth inhibition project (AID 2304).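 Also: 0% = vehicle and 100% = reference inhibitor.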 The settings on record: P. falciparum 3D7 crude extract, LDH APAD/NBT absorbance; at 2 µM; stronger effect = higher value.
Test [4] in a line: inhibition of 3D7 malaria parasite growth – strain 3D7 (AID 2306).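 Also: 0% = DMSO wells and 100% = chloroquine plus artemisinin control wells.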 The settings on record: P. falciparum 3D7 erythrocytic growth, LDH absorbance, 72 h; at 2 µM; stronger effect = higher value.
For test [5], the target named is Calcium-dependent protein kinase 1 (Plasmodium falciparum (isolate 3D7)) (UniProt P62344). The experiment in a line: PfCDPK1 kinase inhibitors, biochemical, TCAMS library (AID 1159585; cut-off not given, nearly all actives have IC50 up to about 0.98 µM;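 also: inhibitors leave more ATP so luminescence rises with inhibition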). As to conditions: recombinant PfCDPK1, Kinase-Glo ATP depletion luminescence.
Test [6] deals with Plasmodium falciparum protein kinase 6 (PK6, PF3D7_1337100) (UniProt Q8IDW1). The experiment in a line: PfPK6 kinase inhibitors, biochemical, TCAMS library (AID 1159586). The settings on record: recombinant PfPK6, Kinase-Glo ATP depletion luminescence.
For test [7], the target named is Protein kinase 7 (PK7), Plasmodium falciparum 3D7 (PF3D7_0213400) (UniProt Q7YTF7). The experiment in a line: inhibition of Plasmodium PK7 catalytic activity – biochemical, TCAMS antimalarial set, Kinase-Glo luminescence (AID 1159587). As to conditions: recombinant PfPK7, Kinase-Glo ATP depletion luminescence.
For test [8], the target named is Calcium-dependent protein kinase 4 (Plasmodium falciparum (isolate 3D7)) (UniProt Q8IBS5). As to the kind of experiment: PfCDPK4 kinase inhibitors, biochemical, TCAMS library (AID 1159588; cut-off not given, nearly all actives have IC50 up to about 0.91 µM). The settings on record: recombinant PfCDPK4, Kinase-Glo ATP depletion luminescence.

Values joined by “and” are separate entries in the source; they are usually repeats but may differ in a detail not shown here. Equal values may be shown once. A number with no mark means an inactive call. For some assays here: Entries with a potency or affinity are not part of this list. Active and inactive are the calls of the source. Unless noted, no rule for the calls is given here.

L-lactate dehydrogenase (Plasmodium falciparum (isolate CDC / Honduras)), sequence (Q27743 whole entry, looked up): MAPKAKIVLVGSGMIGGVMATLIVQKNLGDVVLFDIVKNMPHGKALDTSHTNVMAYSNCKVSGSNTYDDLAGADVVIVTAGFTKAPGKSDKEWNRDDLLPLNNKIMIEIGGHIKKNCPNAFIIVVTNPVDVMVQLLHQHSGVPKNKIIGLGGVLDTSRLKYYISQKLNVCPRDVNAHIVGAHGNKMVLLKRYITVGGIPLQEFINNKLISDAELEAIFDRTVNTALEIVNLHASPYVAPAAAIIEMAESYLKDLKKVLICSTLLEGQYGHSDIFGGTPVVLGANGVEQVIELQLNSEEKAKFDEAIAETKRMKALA
Protein kinase 7 (PK7), Plasmodium falciparum 3D7 (PF3D7_0213400), sequence (Q7YTF7 1-343): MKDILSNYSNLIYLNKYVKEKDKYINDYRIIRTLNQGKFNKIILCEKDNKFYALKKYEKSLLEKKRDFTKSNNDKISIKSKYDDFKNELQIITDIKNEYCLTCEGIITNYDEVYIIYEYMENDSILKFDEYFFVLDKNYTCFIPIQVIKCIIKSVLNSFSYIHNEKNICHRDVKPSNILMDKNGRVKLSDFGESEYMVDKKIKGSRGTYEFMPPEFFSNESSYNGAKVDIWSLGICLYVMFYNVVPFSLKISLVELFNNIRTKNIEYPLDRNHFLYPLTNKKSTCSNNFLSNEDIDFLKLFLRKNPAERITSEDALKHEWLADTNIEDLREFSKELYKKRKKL
Calcium-dependent protein kinase 1 (Plasmodium falciparum (isolate 3D7)), sequence (P62344 whole entry, looked up): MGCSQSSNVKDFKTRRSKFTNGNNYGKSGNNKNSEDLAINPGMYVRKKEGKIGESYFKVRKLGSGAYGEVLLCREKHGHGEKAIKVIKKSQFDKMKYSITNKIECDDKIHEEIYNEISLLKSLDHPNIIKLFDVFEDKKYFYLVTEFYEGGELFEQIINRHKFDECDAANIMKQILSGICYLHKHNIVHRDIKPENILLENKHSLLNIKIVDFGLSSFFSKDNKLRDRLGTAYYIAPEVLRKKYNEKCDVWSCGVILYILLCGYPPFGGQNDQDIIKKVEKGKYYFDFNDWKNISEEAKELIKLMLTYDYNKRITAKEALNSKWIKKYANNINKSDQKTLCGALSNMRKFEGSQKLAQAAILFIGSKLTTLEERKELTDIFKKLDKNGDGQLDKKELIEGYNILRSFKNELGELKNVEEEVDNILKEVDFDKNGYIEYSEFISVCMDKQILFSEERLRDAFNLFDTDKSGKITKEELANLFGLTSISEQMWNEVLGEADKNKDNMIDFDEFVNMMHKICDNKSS
Plasmodium falciparum protein kinase 6 (PK6, PF3D7_1337100), sequence (Q8IDW1 1-305): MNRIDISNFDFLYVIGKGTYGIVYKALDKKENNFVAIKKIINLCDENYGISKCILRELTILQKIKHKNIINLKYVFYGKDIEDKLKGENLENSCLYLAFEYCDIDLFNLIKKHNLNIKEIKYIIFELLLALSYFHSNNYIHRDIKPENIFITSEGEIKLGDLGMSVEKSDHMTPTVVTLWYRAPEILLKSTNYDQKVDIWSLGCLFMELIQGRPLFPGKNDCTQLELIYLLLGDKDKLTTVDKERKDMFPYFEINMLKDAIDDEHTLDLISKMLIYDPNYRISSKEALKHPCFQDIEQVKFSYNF
Calcium-dependent protein kinase 4 (Plasmodium falciparum (isolate 3D7)), sequence (Q8IBS5 whole entry, looked up): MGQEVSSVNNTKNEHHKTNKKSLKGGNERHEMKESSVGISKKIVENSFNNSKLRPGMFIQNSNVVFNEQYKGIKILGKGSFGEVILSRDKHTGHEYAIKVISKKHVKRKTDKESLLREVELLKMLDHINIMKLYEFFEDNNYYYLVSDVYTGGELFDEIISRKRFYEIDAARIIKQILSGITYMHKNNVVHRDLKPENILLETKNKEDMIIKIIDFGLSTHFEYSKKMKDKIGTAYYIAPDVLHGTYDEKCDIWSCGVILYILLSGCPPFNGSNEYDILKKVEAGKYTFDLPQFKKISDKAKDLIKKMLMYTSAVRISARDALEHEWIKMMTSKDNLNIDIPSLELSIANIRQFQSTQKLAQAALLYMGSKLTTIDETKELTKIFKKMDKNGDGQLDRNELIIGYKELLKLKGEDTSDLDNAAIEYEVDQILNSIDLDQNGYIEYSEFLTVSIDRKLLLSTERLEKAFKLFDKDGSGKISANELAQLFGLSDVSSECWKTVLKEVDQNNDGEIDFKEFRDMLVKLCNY

As for `O=C(Cc1cc(=O)oc2cc(O)ccc12)NC1CCC(CN2CCC(c3c[nH]c4ccccc34)CC2)CC1` (configuration not stated), the growth inhibition in test [1] is -10%; in test [4], 96% (active). In addition, the inhibition was 5% in test [2] and -1% in test [3]. In addition, the result in test [5], in test [6], in test [7] and in test [8] was inactive.
In the case of `Cn1nc(C(F)(F)F)cc1-c1ccc(C(=O)NC2CCC(CN3CCC(c4c[nH]c5ccccc45)CC3)CC2)s1` (configuration not stated), the values for the growth inhibition in test [1] and in test [4] were 97% (active) and 101% (active), respectively. The inhibition is 45% in test [2] and -1% in test [3]. For the same compound, the outcome in test [5], in test [6], in test [7] and in test [8] was inactive.
For the compound `CCOC(=O)c1c(C)n(C2CCCCC2)c2cc(Br)c(O)cc12`, the figures for the growth inhibition in test [1] and in test [4] were 71% (active) and 98% (active), respectively. The inhibition in test [2] is 1%; in test [3], -3%. Besides, the outcome in test [5], in test [6], in test [7] and in test [8] was inactive.
For the compound `COc1cc2c(c(OC)c1OC)C[C@H]1c3c(cc4c(c3-2)OCO4)CCN1C`, the figures for the growth inhibition in test [1] and in test [4] were 30% and 84% (active), respectively. Besides, the inhibition was 7% in test [2] and -1% in test [3]. Moreover, the outcome in test [5], in test [6], in test [7] and in test [8] was inactive.
As for `COC(=O)/C=C/c1ccc(CC(C)NCC(O)c2cccc(Br)c2)cc1` (configuration not stated), the values for the growth inhibition in test [1] and in test [4] were 93% (active) and 97% (active), respectively. For the same compound, the inhibition in test [2] is 2%; in test [3], 5%. Further, the result in test [5], in test [6], in test [7] and in test [8] was inactive.
Turning to `CO/C(=C\C=C\c1cc2cc(Cl)c(Cl)cc2[nH]1)C(=O)N[C@H]1CN2CCC1CC2`, the growth inhibition is 36% in test [1] and 82% (active) in test [4]. Moreover, the inhibition is 43% in test [2] and -2% in test [3]. In addition, the result in test [5], in test [6], in test [7] and in test [8] was inactive.
As to `CC[C@H]1CN2CC[C@@H]1C[C@H]2[C@H](O)c1cc(N2CCC(C(N)=O)CC2)nc2ccc(OC)cc12`, the figures for the growth inhibition in test [1] and in test [4] were 9% and 99% (active), respectively. In addition, the inhibition in test [2] is 17%; in test [3], -5%. Moreover, the outcome in test [5], in test [6], in test [7] and in test [8] was inactive.
As for `CC(=O)N(Cc1ccccc1-c1ccc(CNCCc2ccccc2)cc1)C1CCN(Cc2ccccc2)CC1`, the growth inhibition in test [1] is 85% (active); in test [4], 101% (active). In addition, the inhibition in test [2] was 24%; in test [3], 3%. For the same compound, the outcome in test [5], in test [6], in test [7] and in test [8] was inactive.
On to `COc1ccc(CC(C)NCC(O)c2ccc(Cl)c(Cl)c2)cc1` (configuration not stated), for which the growth inhibition in test [1] is 96% (active); in test [4], 98% (active). Besides, the inhibition was 0% in test [2] and 6% in test [3]. Also, the result in test [5], in test [6], in test [7] and in test [8] was inactive.
For the compound `COc1cccc(C(=O)[C@H]2C[C@@H]2CN2CC=C(c3c[nH]c4cccc(Br)c34)CC2)c1`, the growth inhibition in test [1] is 85% (active); in test [4], 96% (active). In addition, the inhibition in test [2] was 22%; in test [3], -3%. Besides, the outcome in test [5], in test [6], in test [7] and in test [8] was inactive.
Take `COCC(=O)N(Cc1cccc(-c2ccc(CNCCc3ccccc3)cc2)c1)C1CCN(Cc2ccccc2)CC1`: the growth inhibition is 45% in test [1] and 93% (active) in test [4]. The inhibition in test [2] was 44%; in test [3] it was 4%. For the same compound, the outcome in test [5], in test [6], in test [7] and in test [8] was inactive.
In the case of `O=C(Nc1ccccc1OC(F)(F)F)NC1CCC(CN2CCC(c3c[nH]c4ccccc34)CC2)CC1` (configuration not stated), the growth inhibition was 60% (active) and 70% (active) in test [1]; 101% (active) and 99% (active) in test [4]. Besides, the inhibition is 33% and 35% in test [2]; 6% and 8% in test [3]. The result in test [5], in test [6], in test [7] and in test [8] was inactive.
On to `COc1ccc2[nH]cc(C3=CCN(Cc4ccccc4)CC3)c2c1`, for which the growth inhibition in test [1] was 84% (active); in test [4], 90% (active). The results for the inhibition in test [2] and in test [3] were 51% (active) and -5%, respectively. The result in test [5], in test [6], in test [7] and in test [8] was inactive.
On to `CN1C(=O)OC[C@@H]1Cc1ccc2[nH]cc(C3=CCN(Cc4ccccc4)CC3)c2c1`, for which the growth inhibition is 66% (active) in test [1] and 86% (active) in test [4]. Besides, the figures for the inhibition in test [2] and in test [3] were 4% and -9%, respectively. Moreover, the outcome in test [5], in test [6], in test [7] and in test [8] was inactive.
Take `O=C(NCc1ccccc1)c1nn(CCCN2CCC3(CC2)C(=O)NCN3c2ccccc2)cc1-c1ccc(Cl)c(Cl)c1`: the growth inhibition in test [1] was 21%; in test [4], 88% (active). Further, the inhibition in test [2] is 6%; in test [3] it was -5%. Also, the outcome in test [5], in test [6], in test [7] and in test [8] was inactive.
Consider `COc1ccc(OC)c(CNCC(O)c2cc(C(F)(F)F)cc(C(F)(F)F)c2)c1` (configuration not stated), for which the growth inhibition in test [1] is 100% (active); in test [4], 92% (active). For the same compound, the inhibition was 7% in test [2] and 6% in test [3]. For the same compound, the result in test [5], in test [6], in test [7] and in test [8] was inactive.
Regarding `CCCc1c(C(=O)NC2CCC(CN3CCC(c4c[nH]c5ccccc45)CC3)CC2)cnn1-c1ccc(Cl)cc1` (configuration not stated), the growth inhibition was 37% in test [1] and 90% (active) in test [4]. The inhibition in test [2] is 53% (active); in test [3], 1%. Also, the result in test [5], in test [6], in test [7] and in test [8] was inactive.
On to `COc1ccc2nc(-c3ccc(F)cc3)cc([C@@H](O)[C@@H]3C[C@@H]4CCN3CC4C=NO)c2c1` (some centres not stated), for which the growth inhibition in test [1] was 94% (active); in test [4], 100% (active). The results for the inhibition in test [2] and in test [3] were 14% and -2%, respectively. The result in test [5], in test [6], in test [7] and in test [8] was inactive.
`Cc1cccc(N2CCN(Cc3cc(Cl)ccc3O)CC2)c1C`: the growth inhibition in test [1] and in test [4] was 96% (active) each time. In addition, the inhibition in test [2] was -2%; in test [3] it was 2%. Further, the outcome in test [5], in test [6], in test [7] and in test [8] was inactive.
